# Screening data: PubChem, Center for Chemical Genomics, University of Michigan
# Dicer processing = inhibitors of human Dicer processing of pre-microRNA. Q9UPY3. cat-ELCCA pre-miR-21 Dicer processing, chemiluminescence; stronger effect = higher value. z-score at 25 µM. 47,000 compounds, 6% hits. AID 1347074; in the data active means z-score above about 3, passing the limit was not always enough;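 further: plate controls were vehicle for no effect and no enzyme for full effect; higher signal means more uncleaved substrate so more Dicer inhibition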
# An asterisk follows results filed as active. This excerpt belongs to a sample that is enriched for hits.
SMILES,Dicer processing
CSc1nc2n(n1)C(N)=C(C#N)C(c1ccccc1)N2 (stereo not given),-1.9
Nc1c(-c2n[nH]c(=S)n2Cc2ccccc2)oc2nc(-c3ccc(Cl)cc3)cc(-c3ccccc3)c12,-0.52
CCN(CC)CCn1c(NCc2ccc(Br)cc2)nc2ccccc21,2.9
CCCC1=NC(C)(C)Cc2cc(OC)c(OC)cc21,1.1
CCCCCSc1nnc2[nH]c(=O)cc(N)n12,4.5*
Cc1ccc(NC(=O)CCC(=O)O)cc1,-0.07
COc1cccc2c1OC(C(C)C)N1N=C(c3ccccc3O)CC21 (stereo not given),0.12
CC1(C)CC(=O)C2=C(C1)N(c1ccc(S(N)(=O)=O)cc1)C(N)=C(C#N)C2c1ccc(Cl)cc1 (stereo not given),-1.2
c1ccc(-c2csc(NCc3ccco3)n2)nc1,-0.92
CSc1nc(C)c(CC2CC2)c(=O)[nH]1,2.1
N/C(=N\OC(=O)Nc1ccc(Cl)cc1)c1nccnc1Oc1cccc(C(F)(F)F)c1,0.09
Cn1c(=O)c2c(nc(NCc3ccccn3)n2C)n(C)c1=O,-0.58
Cc1nnc(N2C(=O)C(O)=C(C(=O)c3cccs3)C2c2ccc(C(C)(C)C)cc2)s1 (stereo not given),1.1
Cc1cn(-c2ncnc3scc(-c4ccccc4)c23)nc1C(F)(F)F,-0.97
COc1nccnc1NS(=O)(=O)c1ccc(NC(=O)c2ccc(Br)cc2)cc1,-0.45
CN(CCO)CC(O)Cn1c2ccc(Cl)cc2c2cc(Cl)ccc21 (stereo not given),0.61
Cc1ccc(-c2csc(N=C(N)N)n2)c(C)c1,0.5
O=S(=O)(Nc1nc(SCc2ccc(Cl)cc2)n[nH]1)c1cccs1,0.07
Cc1[nH]n(-c2ccccc2)c(=O)c1C(c1cccnc1)c1c(C)[nH]n(-c2ccccc2)c1=O,-1.9
CCOc1ccc2c(=O)c(Oc3ccccc3Br)c(C(F)(F)F)oc2c1,2.2
O=S1(=O)/N=C(/O)c2ccccc2Sc2ccccc21,3.5*
Cc1cc(C)c(C)c(Oc2coc3cc(OCC(=O)OCC(C)C)ccc3c2=O)c1,-0.92
O=C1SC(Nc2cccc(Cl)c2)C(=O)N1c1ccccc1 (stereo not given),0.86
CCCCCCCSc1nnc2[nH]c(=O)cc(N)n12,2.5
CCOC(=O)COc1nc(-c2ccccc2)cc(-c2ccccc2)c1C#N,0.94
SMILES,Dicer processing
COc1ccc(NC2CC(=O)N(c3ccc(OC(C)=O)cc3)C2=O)cc1 (stereo not given),1.3
O=C1/C(=C/c2ccc(Cl)cc2)COC/C1=C\c1ccc(Cl)cc1,-0.02
CC(C)c1ccc(NC(=S)N=C(N)N)cc1,2.1
CCOC(=O)c1c(NC(=O)CN2CCc3ccccc32)sc2c1CCN(C(=O)OCC)C2,-0.43
CCn1c2c(c(=O)[nH]c1=O)C(c1cccc(OC)c1)C1=C(N2)c2ccccc2C1=O (stereo not given),2.1
N#Cc1c(C(F)(F)F)cc(-c2cccs2)nc1SCc1csc(-c2cccs2)n1,10
c1ccc(CN2CCN(C3CCCC3)CC2)cc1,-0.01
Nc1nc(-c2ccc3ccccc3c2)cs1,0.5
CCC12CN3CC(CC)(CN(C1)C3c1cccc(C)c1)C2=O (stereo not given),0.85
CC(=O)CCCNc1nc(-c2ccc(Cl)cc2)cs1,6.7*
CCOC(=O)NC(=O)c1cn(C(C)C)c(=O)n(Cc2ccccc2)c1=O,-0.18
CNC(=O)Nc1cc(C)nn1C(C)(C)C,-1.9
Cc1ccc(N2C(=O)SC(Nc3ccc(C(=O)O)cc3)C2=O)cc1C (stereo not given),1.3
O=C1COCC(=O)N1CCc1c[nH]c2ccccc12,-1.2
Cc1ccc(NC(=O)C2Sc3nnc(C)n3NC2c2ccc(Cl)cc2)c(C)c1 (stereo not given),0.35
FC(F)(F)Oc1ccc(NC(=S)N2CCc3c([nH]c4ccccc34)C2C(F)(F)F)cc1 (stereo not given),1.1
CC(C)(C)c1ccc(C2Nc3cccc4cccc(c34)N2)cc1,5*
S=C(NCC1CC1)N/N=C/c1ccccc1Cl,19
O=C1CC(c2ccccc2)CC(O)=C1C=Nc1ccc(Cl)cc1 (stereo not given),3*
CC1CN(C(=O)C2c3ccccc3Oc3ccccc32)CC(C)O1 (stereo not given),2
Cc1ccc2c(c1)C1C=CCC1C(c1ccccc1Cl)N2 (stereo not given),4.1*
COc1ccc(OC)c(C2Oc3ccccc3C3CC(c4ccccc4O)=NN32)c1 (stereo not given),6*
CCc1cc(C(=O)c2ccc(OC)cc2)c(NC(=O)COc2ccc(Cl)cc2Cl)s1,0.37
CC(=O)OC[C@H]1O[C@@H](NC(N)=O)[C@H](OC(C)=O)[C@@H](OC(C)=O)[C@@H]1OC(C)=O,-0.2
Oc1cc2c(cc1C(c1ccc(C(F)(F)F)cc1)N1CCCC1)OCO2 (stereo not given),1.2
SMILES,Dicer processing
Cc1cccc(-c2nc(NCc3cccnc3)c3ccccc3n2)c1,-0.19
CNC(=O)c1c(NC(=O)c2ccco2)sc2c1CCC(C(C)(C)C)C2 (stereo not given),0.51
Cc1cc(C)n2c(SC3CCCCC3NS(=O)(=O)c3ccccc3)nnc2n1 (stereo not given),0
O=c1cc(CSc2n[nH]c(=O)n2-c2cccnc2)c2ccc(O)cc2o1,-3.6
CCOc1nc(-c2ccc(C)cc2)ccc1-c1noc(-c2ccncc2)n1,0.16
CCOc1cccc(C2Nc3c(C)cc(C)cc3-c3cc(C)nn32)c1O (stereo not given),2.6
CCn1cc(CN(C)C(=O)c2cnn3c(C(F)F)cc(-c4ccccc4)nc23)c(C)n1,0.98
O=C1CC(NCc2ccc3c(c2)OCO3)C(=O)N1c1ccc2c(c1)OCO2 (stereo not given),-2.3
CC(=O)N1N=C(c2cc(C)ccc2[N+](=O)[O-])OC1c1ccc(N(C)C)cc1 (stereo not given),-2.8
CN1C(=O)c2cccc3c(S(=O)(=O)NCCCCCC(=O)O)ccc1c23,-1.6
COC(=O)c1cn(C(=O)c2cccs2)c2ccccc12,3*
CCOc1ccc(/C(O)=C2/C(=O)C(=O)N(CCCN(C)C)C23C(=O)N(C)c2ccccc23)cc1 (stereo not given),5*
O=C(Cn1nnc(N2CCOCC2)n1)NNC(=S)NC(=O)C1CC1,2.3
CC(C)(C)Nc1nc(C(N)=O)nc(N2CCOCC2)n1,5.1*
CCC/C(O)=C(/C=Nc1ccccc1C(=O)OC)C(=O)OCC,3.2*
O=C(OCc1nc2c(ccc3ccccc32)[nH]1)C1CCCCC1,-5.4
Cc1sc(N)nc1-c1ccc(CC(C)C)cc1,-1.7
O=[N+]([O-])c1c(Nc2cccc(C(F)(F)F)c2)ncnc1Nc1cccc(C(F)(F)F)c1,-0.15
COc1ccccc1NC(=O)Nc1sccc1-c1nc2ccccc2s1,7.1
Fc1cccc(Cl)c1Cn1nnc(-c2ccccc2C(F)(F)F)n1,3.1*
COc1ccc2oc(-c3ccc(C)c(N)c3)nc2c1,2.1
COc1ccc(Cc2nnc(SCc3ccc(C)cc3)o2)cc1,0.03
CCn1c(NCc2cc(Cl)ccc2O)nc2ccccc21,3*
O=C1OC(c2ccccc2)(c2ccccc2)c2ccccc21,-0.69
CC(C)C(=O)N(c1ccc2oc(=O)sc2c1)S(=O)(=O)c1ccc(Br)cc1,0.6
SMILES,Dicer processing
OC(c1ccccc1)(c1ccccc1)c1n[nH]c(=S)n1-c1ccc(F)cc1,-0.6
CC(=O)c1cc([N+](=O)[O-])c(Nc2ccc(Cl)cc2)s1,4.8*
Cc1ccc(-c2csc(=N)n2-c2ccc(Cl)cc2)cc1,-0.32
CCOC(=O)c1cnc(NNC(=O)c2ccc(F)cc2)nc1C(F)(F)F,1.1
CCc1ccc2c(c1)C(NC(C)=O)C(=O)N2 (stereo not given),-1.1
O=C(O)C12CC3CC(C1)CC(C(F)(F)C(F)C(F)(F)F)(C3)C2 (stereo not given),-0.47
O=c1oc2c(Br)cc(NS(=O)(=O)c3ccc(Cl)cc3)cc2s1,13*
Nc1ccc(-c2nc3cc4ccccc4cc3[nH]2)cc1,4*
